Test in all cases: DAPPL (digital affinity profiling via proximity ligation, sequencing); 10 mM Tris-HCl pH 7.5, 50 mM NaCl, 1 mM DTT, 4% glycerol, room temperature, 30 min; GST-TFs on glutathione beads, 16-mer random dsDNA library, 0.1% formaldehyde crosslink after washing; high values mean tight binding
Conditions in all cases: protein: recombinant; tags: N-terminal GST; dsDNA, one strand shown

Assay [1] has as its target T1, GABPA (Homo sapiens, UniProt Q06546 1-454).
T1 sequence: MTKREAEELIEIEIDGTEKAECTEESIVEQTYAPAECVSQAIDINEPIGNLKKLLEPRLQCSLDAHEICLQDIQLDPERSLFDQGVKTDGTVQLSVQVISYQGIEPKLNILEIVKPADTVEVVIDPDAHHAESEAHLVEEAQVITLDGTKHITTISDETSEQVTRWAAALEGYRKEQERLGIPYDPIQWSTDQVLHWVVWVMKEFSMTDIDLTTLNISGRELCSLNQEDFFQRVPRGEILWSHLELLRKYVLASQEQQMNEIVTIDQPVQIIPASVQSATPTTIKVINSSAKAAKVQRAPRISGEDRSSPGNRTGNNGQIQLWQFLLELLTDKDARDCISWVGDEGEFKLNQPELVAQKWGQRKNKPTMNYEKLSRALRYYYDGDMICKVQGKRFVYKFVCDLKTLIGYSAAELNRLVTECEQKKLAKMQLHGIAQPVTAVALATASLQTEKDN
The essentials: (§1)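 A tag-only sample was pooled with DNA-barcoded human transcription factors that had been expressed in yeast as GST fusions and captured on glutathione beads. The pools were incubated for 30 min at room temperature with 200 nmole of a random double-stranded 16-mer DNA library in Tris/NaCl/DTT/glycerol buffer, then washed, crosslinked with 0.1% formaldehyde, proximity-ligated (BsaI/T4 ligase, 1 h, 37 °C), PCR-amplified and sequenced on an Illumina NextSeq500. Binding signal is each hexamer's read frequency for a factor divided by its frequency for the tag-only sample.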

Assay [2] deals with ELF1 (Homo sapiens, UniProt P32519 1-619). The essentials:
as §1

For assay [3], the target named is ETV5 (Homo sapiens, UniProt P41161 1-510). In a few lines: as §1
Assay [4] concerns the target T2, ERF (Homo sapiens, UniProt P50548 1-548).
T2 sequence: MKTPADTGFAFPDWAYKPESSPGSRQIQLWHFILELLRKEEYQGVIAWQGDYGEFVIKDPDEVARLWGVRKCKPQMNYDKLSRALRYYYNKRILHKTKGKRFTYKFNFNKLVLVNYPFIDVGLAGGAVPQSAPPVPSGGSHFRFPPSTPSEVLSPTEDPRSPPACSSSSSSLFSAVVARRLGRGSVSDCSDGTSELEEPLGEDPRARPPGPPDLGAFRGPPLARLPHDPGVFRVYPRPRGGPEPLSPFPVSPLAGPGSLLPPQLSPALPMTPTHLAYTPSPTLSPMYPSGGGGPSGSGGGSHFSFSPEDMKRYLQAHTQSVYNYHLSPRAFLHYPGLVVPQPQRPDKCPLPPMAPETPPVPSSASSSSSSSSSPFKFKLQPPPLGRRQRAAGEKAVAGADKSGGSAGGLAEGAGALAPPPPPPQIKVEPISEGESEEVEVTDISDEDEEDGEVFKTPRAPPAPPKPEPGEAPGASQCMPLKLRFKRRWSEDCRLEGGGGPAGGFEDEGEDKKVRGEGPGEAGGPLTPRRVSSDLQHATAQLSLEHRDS
The essentials: as §1

The target in assay [5] is T3, ETV3L (Homo sapiens, UniProt Q6ZN32 1-361).
T3 sequence: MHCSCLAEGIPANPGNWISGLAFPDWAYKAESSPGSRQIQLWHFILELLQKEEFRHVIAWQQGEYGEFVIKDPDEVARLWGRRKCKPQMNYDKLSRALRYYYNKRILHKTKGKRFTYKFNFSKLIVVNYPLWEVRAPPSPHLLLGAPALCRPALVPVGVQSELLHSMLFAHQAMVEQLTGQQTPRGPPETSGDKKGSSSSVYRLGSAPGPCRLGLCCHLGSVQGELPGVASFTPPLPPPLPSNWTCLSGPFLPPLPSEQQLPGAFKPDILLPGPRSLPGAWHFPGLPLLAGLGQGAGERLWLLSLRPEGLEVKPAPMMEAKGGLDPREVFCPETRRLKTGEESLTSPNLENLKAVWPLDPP
In a few lines: as §1

Assay [6] has as its target T4, ETV7 (Homo sapiens, UniProt Q9Y603 1-341).
T4 sequence: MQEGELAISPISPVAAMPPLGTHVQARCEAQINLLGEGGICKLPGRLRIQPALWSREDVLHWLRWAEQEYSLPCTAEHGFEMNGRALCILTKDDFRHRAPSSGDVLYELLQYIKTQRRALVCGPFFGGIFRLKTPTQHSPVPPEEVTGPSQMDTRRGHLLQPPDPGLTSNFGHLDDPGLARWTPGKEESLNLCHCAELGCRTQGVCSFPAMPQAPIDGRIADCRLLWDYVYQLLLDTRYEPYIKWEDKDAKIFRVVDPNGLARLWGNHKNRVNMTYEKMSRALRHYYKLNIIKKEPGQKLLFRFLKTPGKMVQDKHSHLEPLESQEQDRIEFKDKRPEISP
In a few lines:
as §1

For assay [7], the target named is T5, ERG (Homo sapiens, UniProt P11308 1-479).
T5 sequence: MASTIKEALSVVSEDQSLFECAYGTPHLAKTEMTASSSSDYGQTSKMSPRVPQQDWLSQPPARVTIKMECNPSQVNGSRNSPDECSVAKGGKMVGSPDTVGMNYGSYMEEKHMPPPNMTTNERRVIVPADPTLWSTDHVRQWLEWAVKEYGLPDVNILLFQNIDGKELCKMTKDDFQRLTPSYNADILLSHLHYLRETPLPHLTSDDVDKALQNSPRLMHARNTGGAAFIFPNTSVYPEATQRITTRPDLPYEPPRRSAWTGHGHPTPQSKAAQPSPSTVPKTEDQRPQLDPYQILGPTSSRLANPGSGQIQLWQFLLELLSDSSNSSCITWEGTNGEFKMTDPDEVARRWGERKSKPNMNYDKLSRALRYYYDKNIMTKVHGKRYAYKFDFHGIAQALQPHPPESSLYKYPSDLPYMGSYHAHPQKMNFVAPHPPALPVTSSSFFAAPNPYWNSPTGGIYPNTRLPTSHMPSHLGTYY
In a few lines: as §1

Assay [8] has as its target T6, SPIC (Homo sapiens, UniProt Q8N5J4 1-248).
T6 sequence: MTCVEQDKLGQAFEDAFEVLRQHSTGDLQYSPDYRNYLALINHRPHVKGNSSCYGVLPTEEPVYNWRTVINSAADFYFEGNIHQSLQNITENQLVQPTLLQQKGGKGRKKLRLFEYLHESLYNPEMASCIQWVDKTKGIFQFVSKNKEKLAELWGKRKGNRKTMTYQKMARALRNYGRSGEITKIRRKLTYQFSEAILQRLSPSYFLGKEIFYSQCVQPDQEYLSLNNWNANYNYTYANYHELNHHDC
The essentials: as §1

Assay [9] has as its target ELF4 (Homo sapiens, UniProt Q99607 1-663). The essentials: as §1
The target of assay [10] is T7, ELF3 (Homo sapiens, UniProt P78545 1-371).
T7 sequence: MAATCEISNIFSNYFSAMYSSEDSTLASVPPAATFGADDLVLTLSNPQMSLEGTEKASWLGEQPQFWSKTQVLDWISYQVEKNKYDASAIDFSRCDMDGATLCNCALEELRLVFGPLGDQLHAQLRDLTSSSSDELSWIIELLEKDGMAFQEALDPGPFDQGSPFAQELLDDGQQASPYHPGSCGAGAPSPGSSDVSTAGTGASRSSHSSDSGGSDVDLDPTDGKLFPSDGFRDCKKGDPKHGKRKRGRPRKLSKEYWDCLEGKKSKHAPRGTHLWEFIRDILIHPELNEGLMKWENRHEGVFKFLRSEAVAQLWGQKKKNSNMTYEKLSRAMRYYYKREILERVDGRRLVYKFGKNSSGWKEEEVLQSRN
In a few lines:
as §1

Assay [11] concerns the target ETV6 (Homo sapiens, UniProt P41212 1-452). The essentials:
as §1

This note sets out measurements from article PMC7862700, “An all-to-all approach to the identification of sequence-specific readers for epigenetic DNA modifications on cytosine”.

Sequence of ETV5 (P41161 whole entry): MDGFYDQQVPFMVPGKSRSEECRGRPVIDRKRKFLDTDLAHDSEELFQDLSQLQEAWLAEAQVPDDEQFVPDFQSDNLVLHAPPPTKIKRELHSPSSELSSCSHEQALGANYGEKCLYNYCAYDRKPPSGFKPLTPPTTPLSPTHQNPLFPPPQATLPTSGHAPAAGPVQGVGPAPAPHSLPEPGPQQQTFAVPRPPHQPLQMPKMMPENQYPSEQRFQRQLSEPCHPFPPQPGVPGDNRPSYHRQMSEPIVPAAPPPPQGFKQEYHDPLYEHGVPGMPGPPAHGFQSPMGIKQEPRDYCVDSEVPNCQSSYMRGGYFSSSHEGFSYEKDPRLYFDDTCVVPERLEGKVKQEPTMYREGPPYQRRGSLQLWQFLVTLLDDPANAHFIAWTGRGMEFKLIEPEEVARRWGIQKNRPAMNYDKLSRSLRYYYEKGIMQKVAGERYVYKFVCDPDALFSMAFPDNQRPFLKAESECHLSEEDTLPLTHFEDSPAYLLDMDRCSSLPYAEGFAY
Sequence of ELF1 (P32519 whole entry): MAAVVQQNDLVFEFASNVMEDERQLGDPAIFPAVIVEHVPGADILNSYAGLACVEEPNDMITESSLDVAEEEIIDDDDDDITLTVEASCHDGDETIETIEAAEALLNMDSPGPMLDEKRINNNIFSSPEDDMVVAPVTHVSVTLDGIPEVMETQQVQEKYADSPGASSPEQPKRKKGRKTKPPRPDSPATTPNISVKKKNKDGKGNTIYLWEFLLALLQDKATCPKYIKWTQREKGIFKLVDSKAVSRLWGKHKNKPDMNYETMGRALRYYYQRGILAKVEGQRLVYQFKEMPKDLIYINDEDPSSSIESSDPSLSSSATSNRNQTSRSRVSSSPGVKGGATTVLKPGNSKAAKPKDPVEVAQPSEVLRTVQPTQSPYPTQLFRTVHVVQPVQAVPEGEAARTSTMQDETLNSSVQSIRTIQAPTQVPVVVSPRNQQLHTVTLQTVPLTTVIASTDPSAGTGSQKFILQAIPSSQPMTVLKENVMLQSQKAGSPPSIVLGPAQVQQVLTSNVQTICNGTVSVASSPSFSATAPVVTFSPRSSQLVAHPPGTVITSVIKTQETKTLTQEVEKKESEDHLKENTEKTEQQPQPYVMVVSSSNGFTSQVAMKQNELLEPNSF
Sequence of ELF4 (Q99607 whole entry): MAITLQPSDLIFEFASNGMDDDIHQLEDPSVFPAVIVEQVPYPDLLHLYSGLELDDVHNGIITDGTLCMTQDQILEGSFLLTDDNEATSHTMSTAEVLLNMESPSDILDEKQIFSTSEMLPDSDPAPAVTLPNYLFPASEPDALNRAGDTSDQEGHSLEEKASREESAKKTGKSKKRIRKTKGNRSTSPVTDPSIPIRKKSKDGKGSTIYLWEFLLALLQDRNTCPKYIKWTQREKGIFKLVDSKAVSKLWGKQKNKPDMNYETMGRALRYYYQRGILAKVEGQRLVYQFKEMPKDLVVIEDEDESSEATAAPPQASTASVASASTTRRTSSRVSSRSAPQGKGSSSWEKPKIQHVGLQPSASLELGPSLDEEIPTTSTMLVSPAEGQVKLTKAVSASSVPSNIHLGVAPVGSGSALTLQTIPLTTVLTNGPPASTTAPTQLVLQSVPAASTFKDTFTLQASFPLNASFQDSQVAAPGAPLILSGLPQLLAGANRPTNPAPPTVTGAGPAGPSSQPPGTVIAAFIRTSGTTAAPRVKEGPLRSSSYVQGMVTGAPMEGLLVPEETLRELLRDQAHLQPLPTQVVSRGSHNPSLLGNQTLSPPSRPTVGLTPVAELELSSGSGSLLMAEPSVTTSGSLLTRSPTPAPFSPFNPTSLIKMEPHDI
Sequence of ETV6 (P41212 whole entry): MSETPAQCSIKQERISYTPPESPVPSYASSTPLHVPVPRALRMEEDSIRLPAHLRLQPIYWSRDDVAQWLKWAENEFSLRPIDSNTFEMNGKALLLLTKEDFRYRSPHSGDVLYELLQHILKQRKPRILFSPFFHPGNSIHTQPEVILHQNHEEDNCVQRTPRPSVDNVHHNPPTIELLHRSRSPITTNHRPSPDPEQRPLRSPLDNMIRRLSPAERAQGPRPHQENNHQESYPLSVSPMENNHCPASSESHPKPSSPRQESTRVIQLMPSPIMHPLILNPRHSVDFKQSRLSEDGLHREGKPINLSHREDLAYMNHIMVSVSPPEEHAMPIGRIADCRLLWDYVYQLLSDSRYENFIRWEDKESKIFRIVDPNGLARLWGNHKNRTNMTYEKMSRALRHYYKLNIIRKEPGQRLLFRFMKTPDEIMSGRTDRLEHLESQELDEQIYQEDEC

For the sequence GCTAGA, the binding signal was 1.03 fold enrichment (6-mer frequency, TF over GST control) in assay [1]; 1.01 fold enrichment (6-mer frequency, TF over GST control) in [2]; 1.02 fold enrichment (6-mer frequency, TF over GST control) in [3]; 1.07 fold enrichment (6-mer frequency, TF over GST control) in [4]; 1.04 fold enrichment (6-mer frequency, TF over GST control) in [5]; 1 fold enrichment (6-mer frequency, TF over GST control) in [6].

Turning to CATAAG, the binding signal in [3] is 1 fold enrichment (6-mer frequency, TF over GST control); in [4], 1 fold enrichment (6-mer frequency, TF over GST control).

Turning to ACTCAG, the binding signal in [7] was 1.06 fold enrichment (6-mer frequency, TF over GST control); in [2], 1.07 fold enrichment (6-mer frequency, TF over GST control); in assay [3] it was 1.03 fold enrichment (6-mer frequency, TF over GST control); in [8], 1.11 fold enrichment (6-mer frequency, TF over GST control); in [9] it was 1.08 fold enrichment (6-mer frequency, TF over GST control); in assay [10], 1.02 fold enrichment (6-mer frequency, TF over GST control). In addition, the binding signal in assay [5] is 1.01 fold enrichment (6-mer frequency, TF over GST control); in assay [6], 1.05 fold enrichment (6-mer frequency, TF over GST control); in [11], 1.05 fold enrichment (6-mer frequency, TF over GST control).
